This is part of a sample that, as a whole, favours compounds with a hit. Of some 79,000 tested, about 15% had one in any assay. Calls of active or inactive are those of the source. No stated cut-off is given here; in the data, active means growth inhibition above about 70%; inactive means the rest.
Experiments:
[1] = NCI Yeast Anticancer Drug Screen. Data for the rad52 strain (AID 147);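 further: 0% = growth of vehicle-treated control cultures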; conditions: S. cerevisiae rad52 mutant growth inhibition, hits give high values
Method in brief: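 Genetically altered yeast (DNA damage repair defect) treated with compound; inhibition calculated relative to vehicle.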

[2] = NCI Yeast Anticancer Drug Screen. Data for the wt1 strain (AID 149);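 further: 0% = growth of vehicle-treated wt1 cultures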; conditions: S. cerevisiae wt1 strain (SPY 50644) growth inhibition, hits give high values
Method in brief: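 wt1 yeast, compound-treated; % growth inhibition vs vehicle control.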

[3] = NCI Yeast Anticancer Drug Screen. Data for the rad50EPP+ strain (AID 151);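 further: 0% = growth of vehicle-treated control cultures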; conditions: S. cerevisiae rad50 mutant strain, hits give high values
Method in brief: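 Strain rad50EPP+; compound exposure; % growth inhibition vs vehicle.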

[4] = NCI Yeast Anticancer Drug Screen. Data for the mgt1 strain (AID 153); conditions: S. cerevisiae mgt1 mutant growth inhibition, hits give high values
Method in brief: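 Read-out: yeast growth inhibition vs vehicle control. Strain mgt1, drawn from a panel altered in DNA damage repair or cell cycle control.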

[5] = NCI Yeast Anticancer Drug Screen. Data for the rad50 strain (AID 155);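 further: 0% = growth of vehicle-only cultures of the same strain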; conditions: S. cerevisiae rad50 strain growth inhibition, hits give high values
Method in brief: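 Genetically altered yeast (DNA repair pathway); compound treatment; growth inhibition vs vehicle ctrl.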

[6] = NCI Yeast Anticancer Drug Screen. Data for the mec2-1 strain (AID 157); conditions: S. cerevisiae mec2-1 strain, hits give high values
Method in brief: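 Cells of the genetically defined mec2-1 yeast strain are incubated with test compound. Inhibition of growth is calculated against vehicle-treated controls.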

[7] = NCI Yeast Anticancer Drug Screen. Data for the rad14 strain (AID 159);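 further: 0% = growth of vehicle-treated control cultures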; conditions: S. cerevisiae rad14 strain growth inhibition, hits give high values
Method in brief: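 Test compounds were applied to a repair-deficient yeast strain. Its growth was then compared with that of cultures given vehicle alone, and inhibition was expressed relative to those controls.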

[8] = NCI Yeast Anticancer Drug Screen. Data for the sgs1 mgt1 strain (AID 161);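 further: 0% = growth of cultures given vehicle only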; conditions: S. cerevisiae sgs1 mgt1 strain, hits give high values
Method in brief: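 Inhibition of yeast growth, normalised to vehicle-treated controls, is reported for a strain bearing genetic alterations in DNA damage repair.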

[9] = NCI Yeast Anticancer Drug Screen. Data for the CLN2oe strain (AID 163);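 further: 0% = growth of vehicle-only control cultures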; conditions: S. cerevisiae CLN2oe strain, hits give high values
Method in brief: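 Strain altered in cell-cycle control, incubated with compound; growth compared to solvent-treated controls.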

[10] = NCI Yeast Anticancer Drug Screen. Data for the cln2 rad14 strain (AID 165);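 further: 0% = growth equal to vehicle treated cultures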; conditions: S. cerevisiae cln2 rad14 strain, hits give high values
Method in brief: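 The screen exposed genetically defined yeast (cln2 rad14) to test compounds and scored growth inhibition relative to vehicle-treated controls.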

[11] = NCI Yeast Anticancer Drug Screen. Data for the bub3 strain (AID 167); conditions: S. cerevisiae bub3 mutant strain, hits give high values
Method in brief: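 Yeast carrying a defined mutation is treated with each compound, and growth is compared with that of vehicle-exposed cells to give inhibition.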

[12] = NCI Yeast Anticancer Drug Screen. Data for the wt2 strain (AID 169);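 further: 0% = growth of vehicle-treated yeast cultures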; conditions: S. cerevisiae wt2 strain growth inhibition, hits give high values
Method in brief: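 Steps: yeast strain treated with compound; growth recorded; inhibition calculated relative to cultures given vehicle alone.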

[13] = NCI Yeast Anticancer Drug Screen. Data for the mlh1 strain (AID 171);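 further: 0% = growth of vehicle-treated control cultures of the same strain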; conditions: S. cerevisiae mlh1 strain growth inhibition, hits give high values
Method in brief: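 Yeast screen: mutant strain plus compound, growth scored against vehicle control wells.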

[14] = NCI Yeast Anticancer Drug Screen. Data for the sgs1 strain (AID 173);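 further: 0% = growth of vehicle-only control cultures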; conditions: S. cerevisiae sgs1 mutant, hits give high values
Method in brief: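 Inhibition of yeast growth served as the measure. The mutant strain was treated with each compound, and growth was normalised to cultures receiving vehicle alone.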

[15] = NCI Yeast Anticancer Drug Screen. Data for the mlh1 rad18 strain (AID 175); conditions: S. cerevisiae mlh1 rad18 strain growth inhibition, hits give high values
Method in brief: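 Compound-treated yeast growth, normalised to vehicle controls. Strain bears defined DNA repair mutations.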

[16] = NCI Yeast Anticancer Drug Screen. Data for the rad18 strain (AID 177); conditions: S. cerevisiae rad18 mutant growth inhibition, hits give high values
Method in brief: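 Inhibition values reflect reduced yeast growth compared with vehicle-treated controls, using a strain engineered with a DNA damage repair defect.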

[17] = at 5.0 µM (retest, dose inferred, filed as 0.5)
[18] = at 50.0 µM (retest, dose inferred, filed as 5.0)

Measured: growth inhibition

CCc1c(Cl)c(C)c(Cl)c(O)c1Cl
active: [1]; at 33.0 µM 97% | [1]; at 100.0 µM 99% | [2]; at 33.0 µM 93% | [2]; at 100.0 µM 98% | [3]; at 33.0 µM 87% | [3]; at 100.0 µM 96% | [4]; at 33.0 µM 98% | [4]; at 100.0 µM 99% | [5]; at 33.0 µM 96% | [5]; [18] 98% | [5]; at 50.0 µM 92% | [5]; at 100.0 µM 99% | [6]; at 33.0 µM 95% | [6]; [18] 98% | [6]; at 50.0 µM 93.3% | [6]; at 100.0 µM 97% | [7]; at 33.0 µM 98% | [7]; at 100.0 µM 99% | [8]; [18] 97% | [8]; at 50.0 µM 93.8% | [9]; at 33.0 µM 90% | [9]; at 100.0 µM 99% | [10]; [18] 98% | [10]; at 50.0 µM 92.8% | [11]; at 33.0 µM 96% | [11]; [18] 98% | [11]; at 50.0 µM 92.9% | [11]; at 100.0 µM 99% | [12]; at 33.0 µM 97% | [12]; at 100.0 µM 99% | [13]; at 33.0 µM 95% | [13]; at 100.0 µM 99% | [14]; at 33.0 µM 96% | [14]; at 100.0 µM 99% | [15]; [18] 98% | [15]; at 50.0 µM 92% | [16]; at 33.0 µM 96% | [16]; at 100.0 µM 99%
inactive: [1]; at 1.2 µM -22% | [1]; at 3.7 µM -30% | [1]; at 11.0 µM -9% | [2]; at 1.2 µM -27% | [2]; at 3.7 µM -25% | [2]; at 11.0 µM 1% | [3]; at 1.2 µM -7% | [3]; at 3.7 µM 0% | [3]; at 11.0 µM 32% | [4]; at 1.2 µM -33% | [4]; at 3.7 µM -32% | [4]; at 11.0 µM -14% | [5]; at 1.2 µM -11% | [5]; at 3.7 µM -28% | [5]; [17] 57% | [5]; at 11.0 µM 6% | [6]; at 1.2 µM -28% | [6]; at 3.7 µM -12% | [6]; [17] 61% | [6]; at 11.0 µM 2% | [7]; at 1.2 µM -11% | [7]; at 3.7 µM -12% | [7]; at 11.0 µM 10% | [8]; [17] -16% | [9]; at 1.2 µM 13% | [9]; at 3.7 µM 17% | [9]; at 11.0 µM 11% | [10]; [17] 38% | [11]; at 1.2 µM 1% | [11]; at 3.7 µM -4% | [11]; [17] 16% | [11]; at 11.0 µM 5% | [12]; at 1.2 µM -8% | [12]; at 3.7 µM -12% | [12]; at 11.0 µM 2% | [13]; at 1.2 µM -12% | [13]; at 3.7 µM -8% | [13]; at 11.0 µM 7% | [14]; at 1.2 µM -4% | [14]; at 3.7 µM -13% | [14]; at 11.0 µM 14% | [15]; [17] 38% | [16]; at 1.2 µM -19% | [16]; at 3.7 µM -32% | [16]; at 11.0 µM -19%
